Assay outcomes (PubChem)
Hits are enriched below; roughly 1.1% of the tested compounds scored in any of these assays.
S1P4 agonist = human S1P4 receptor agonism; activation, % at 4.98 µM; 0.35% of 220,000 active; O95977; S1P4-expressing cell line, agonist reporter assay; AID 1509; in the data active = activation above about 11%;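 note: 0% = DMSO vehicle and 100% = reference agonist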
Target sequence (O95977 whole entry, looked up): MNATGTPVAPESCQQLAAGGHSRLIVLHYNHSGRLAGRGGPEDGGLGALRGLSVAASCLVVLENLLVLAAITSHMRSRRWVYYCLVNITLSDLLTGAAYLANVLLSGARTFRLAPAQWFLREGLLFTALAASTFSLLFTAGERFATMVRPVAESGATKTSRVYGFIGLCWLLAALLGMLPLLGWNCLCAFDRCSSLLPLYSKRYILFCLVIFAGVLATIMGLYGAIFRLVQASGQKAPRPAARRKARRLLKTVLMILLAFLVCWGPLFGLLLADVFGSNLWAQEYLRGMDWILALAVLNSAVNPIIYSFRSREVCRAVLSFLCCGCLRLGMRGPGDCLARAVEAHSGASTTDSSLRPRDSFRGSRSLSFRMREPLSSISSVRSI
UBC9 SUMO inh = SUMOylation inhibition | P63279 | HTRF SUMOylation assay, SAE1/SAE2 + UBC9, in vitro | inhibition, % at 35 µM | 0.36% of 290,000 active | AID 2006; in the data active = inhibition above about 50%, passing the limit was not always enough
Target sequence (P63279 whole entry, looked up): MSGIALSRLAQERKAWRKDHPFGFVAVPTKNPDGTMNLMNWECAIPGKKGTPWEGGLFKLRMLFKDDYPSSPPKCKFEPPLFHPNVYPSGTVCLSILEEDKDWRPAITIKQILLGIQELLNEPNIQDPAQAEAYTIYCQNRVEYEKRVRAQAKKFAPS
S1P3 antag = blocks the human S1P3 receptor; inhibition, % at 4.98 µM; 0.27% of 170,000 active; CHO S1P3 NFAT-BLA reporter, FRET fluorescence, antagonist mode;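 active = inhibition above the plate cutoff, the mean inhibition of test wells on that plate plus 3 SD, cut at about 28% in these data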;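 note: cells challenged with S1P at its EC80 of 0.8 µM; blue over green emission ratio from cleaved BLA substrate after 4 h stimulation; 0% = S1P-stimulated wells and 100% = unstimulated DMSO-only wells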
S1P4 antagonist = human S1P4 receptor antagonism; inhibition, % at 4.98 µM; 0.26% of 220,000 active; O95977; S1P4-expressing cells, antagonist mode, reporter read-out; in the data active = inhibition above about 29%;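 note: 0% = wells stimulated with agonist and 100% = vehicle wells without agonist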
DTT redox prof = compounds producing H2O2 with reducing agent – biochemical, NIH compound library profiling, artefact control for MLSCN library redox annotation, primary screen. activation, % at 10 µM. 0.03% of 200,000 active. DTT-dependent redox cycling H2O2, phenol red/HRP absorbance; 100% = 100 µM peroxide control, 0% = buffer;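 active = activation of at least 50% relative to the plate's high and low controls in the primary single-dose screen; inactive = activation below 50%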;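 note: compound incubated with DTT at 0.8 mM final as the reducing agent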
p97 inhibitor = blocks human p97 ATPase activity | P55072 | recombinant p97 ATPase, Kinase-Glo ATP luminescence, 3 h | inhibition, % at 8 µM | 0.42% of 220,000 active | AID 1481; in the data active = inhibition above about 15%;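 note: 0% = DMSO vehicle and 100% = wells lacking enzyme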
p97 inh conf = confirmation of human p97 ATPase inhibitors | shares compounds with p97 inhibitor | recombinant p97 ATPase, Kinase-Glo ATP luminescence | inhibition, % at 8 µM | 44% of 760 active | AID 1517;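 active = percent inhibition of p97 ATPase above a set limit, the primary screen's mean plus 3 SD, cut at about 15% in these data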;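 note: 0% = DMSO wells and 100% = wells lacking p97 protein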
An asterisk follows results filed as active; ? = inconclusive; nt = no result given; ! = not active in a repeat.

SMILES | S1P4 agonist | UBC9 SUMO inh | S1P3 antag | S1P4 antagonist | DTT redox prof | p97 inhibitor | p97 inh conf
Nc1c(C(=O)OCC2CCCO2)c2nc3ccccc3nc2n1C1CCCC1 (configuration not stated) | 0.5 | 27.0 | 6.0 | 2.2 | -0.7 | 16.8* | 5.0
O=C(O)CCCN1C(=O)/C(=C\c2ccc(-c3nc4ccccc4s3)o2)SC1=S | 3.1 | 39.7 | -17.7 | -4.7 | nt | 15.4* | 3.0
O=C1NCCCC2c3cc(O)c4ccccc4c3OC12N1CCCCC1 (configuration not stated) | 1.8 | 56.1* | -47.0 | 7.2 | 0.0 | 33.9* | 13.6
CC(=O)c1ccc2c(c1)C1C=CCC1C(C(=O)O)N2 (configuration not stated) | 0.9 | 78.3* | -23.2 | -0.3 | -0.7 | 20.2* | 29.9*
N#Cc1cccc(NC(=O)CN2CCN(Cc3ccccc3)CC2)c1 | nt | 12.1 | nt | nt | nt | nt | nt
CC(NC(=O)Cc1ccccc1)c1ccccc1 (configuration not stated) | nt | 0.3 | nt | nt | nt | nt | nt
O=C(O)c1cccc(CN2C(=O)SC(Nc3cccc4ccccc34)C2=O)c1 (configuration not stated) | -0.9 | 5.9 | -18.1 | -1.1 | -8.7 | 17.1* | 12.7
COC(=O)c1ccccc1NC(=O)c1sc(N)nc1C | -1.8 | 22.2 | 4.9 | -9.7 | -0.2 | 14.9* | 6.7
O=C(O)c1ccccc1/C=N/N1CCN(C2c3ccccc3-c3ccccc32)CC1 | -1.0 | 6.1 | -9.7 | 1.8 | -1.5 | -1.6 | nt
C#CCn1c(=NC(=O)c2cc(-c3cccs3)nc3ccccc23)sc2cc(S(N)(=O)=O)ccc21 | 0.7 | -16.9 | -3.9 | -24.9 | 1.9 | 1.6 | nt
COc1ccc(/C=C2\CCc3ccccc3C2=O)cc1OC | 2.5 | 23.3 | nt | -9.7 | -3.9 | -5.6 | nt
COCCCNc1nc2nonc2nc1N1CCN2CCCC2C1 (configuration not stated) | 0.4 | 16.7 | 2.5 | 0.8 | nt | 15.5* | 2.4
CCC(C(=O)NC1CCCC1)N(Cc1ccco1)C(=O)CNS(=O)(=O)c1ccccc1 (configuration not stated) | nt | -8.6 | nt | nt | nt | nt | nt
Cc1cccc(Nc2cc(C)c3c(O)cccc3n2)c1C | -0.6 | -25.2 | -2.6 | 7.4 | 1.6 | 23.4* | 15.7*
CCOC(=O)CC1C(=O)NCCN1C(=O)c1cc2c(=O)n3cccc(C)c3nc2s1 (configuration not stated) | 1.0 | 19.5 | -7.5 | -8.8 | -1.1 | 4.4 | nt
O=C(c1ccccc1)[C@H]1[C@H](c2ccccc2)[C@@]2(N=C(c3ccccc3)OC2=O)C2c3ccccc3C=NN21 (some centres not stated) | -0.1 | 6.0 | nt | 1.0 | 2.6 | -2.2 | nt
Cc1ccc(NC(=S)N=Nc2c(O)n(C)c3ccc(S(=O)(=O)N4CCOCC4)cc23)cc1C | 0.3 | -22.1 | -0.8 | 6.2 | 1.0 | -0.6 | nt
Cc1ccc(C(=O)NCCN2C3=NC[C@@H](Cc4ccccc4)N3C[C@H]2Cc2ccc(O)cc2)cc1Br | 2.0 | 5.2 | 0.1 | 7.3 | 0.4 | 19.8* | 12.3
Nc1nc(CCl)nc(Nc2ccc3ccccc3c2)n1 | 2.7 | -14.8 | -14.6 | 25.9 | nt | 36.2* | 37.8*
NCCNc1ccc([N+](=O)[O-])c(NC2CC2)c1 | 3.5 | -14.6 | -18.3 | -7.7 | -0.4 | 17.1* | 6.0
O=[N+]([O-])c1ccc(N2CCCC2)cc1NC1CC1 | -0.4 | -16.2 | -5.5 | -0.8 | -0.3 | -7.6 | nt
O=C(CCl)Nc1nc(-c2ccco2)c(-c2ccco2)s1 | -1.6 | 81.5* | 6.9 | -8.8 | 0.1 | 17.9* | 42.4*
Brc1ccc2[nH]c3nc(SCCN4CCOCC4)nnc3c2c1 | 0.3 | 10.6 | 22.9 | -21.1 | -0.1 | 17.1*! | 6.8
COc1ccccc1NC(=O)Cn1cnc2sc(C(=O)Nc3cc(OC)c(OC)c(OC)c3)c(C)c2c1=O | nt | 0.0 | nt | nt | nt | nt | nt
O=C(O)Cc1c[nH]c2cccc(O)c12 | 0.1 | ? | -2.6 | 8.3 | -0.3 | 17.1* | 18.6*
SMILES | S1P4 agonist | UBC9 SUMO inh | S1P3 antag | S1P4 antagonist | DTT redox prof | p97 inhibitor | p97 inh conf
O=C(Nc1cccc(F)c1)c1c(O)c2cccc3c2n(c1=O)CCC3 | -0.3 | 10.6 | 6.2 | -0.8 | 6.2 | 17.7* | 7.9
CC(C)(C)N(Cc1ccccc1)C(=O)COC(=O)Cn1cnc2ccccc2c1=O | 2.6 | 7.6 | 0.9 | -3.1 | -0.3 | 4.1 | nt
O=C(NCCCO)c1ccc2nc(-c3ccco3)c(-c3ccco3)nc2c1 | 2.9 | ? | 0.0 | -11.2 | -0.4 | 8.1 | nt
COc1cc(/C=C2\COC/C(=C\c3ccc(O)c(OC)c3)C2=O)ccc1O | -0.7 | -4.9 | 3.1 | -6.7 | nt | 15.4* | 14.4
C=CCn1c(SCC(=O)NCc2ccco2)nc2ccccc2c1=O | 0.2 | 9.3 | 2.1 | 2.2 | 2.2 | 15.3* | 8.1
Cc1ccc(C(=O)NC2(O)C(=O)c3ccccc3C2=O)cc1C | 1.0 | nt | -1.0 | 1.4 | nt | 26.4* | 26.0*
COc1cc(/C=C2\CC/C(=C\c3ccc(OCCO)c(OC)c3)C2=O)ccc1OCCO | 1.4 | 8.3 | 9.2 | 11.1 | 0.1 | 14.9* | 4.9
O=C1OCc2cccc([N+](=O)[O-])c21 | 0.6 | -2.4 | -30.8 | 3.6 | 0.0 | 1.5 | nt
COc1ccccc1Nc1nc(NCc2ccco2)nc(N)c1[N+](=O)[O-] | -0.1 | -8.7 | -5.0 | 7.8 | nt | 15.6* | 20.7*
N#Cc1c(Cl)nsc1NN | 2.0 | 3.7 | -28.0 | -12.1 | -0.4 | 2.5 | nt
CNS(=O)(=O)c1cn(CC(=O)N(C)Cc2ccccc2)cc1S(=O)(=O)NC | nt | 4.5 | nt | nt | nt | nt | nt
O=C(NCCCN1CCCC1=O)c1ccc(Cl)c(Cl)c1 | 1.1 | -1.0 | 3.3 | -8.5 | 0.3 | 1.7 | nt
O=C(NC1(O)C(=O)c2ccccc2C1=O)c1ccc(C(F)(F)F)cc1 | -0.1 | 89.5* | -7.8 | 0.0 | nt | 27.0* | 27.6*
Cc1ccc(NC(=S)NNC(=O)C2CC2c2ccc(C)cc2)cc1 (configuration not stated) | -4.5 | -111.4 | nt | 3.4 | -1.4 | -7.2 | nt
Nc1c(C(=O)Nc2ccccc2)sc2nc(-c3ccco3)ccc12 | 0.8 | 58.5* | 48.9 | -18.9 | 0.2 | 18.5* | 17.8*
Cc1cc(/C=c2\sc3nc4ccccc4n3c2=O)c(C)n1-c1ccc(C(=O)O)cc1 | 0.1 | 18.0 | 0.7 | -10.4 | -1.1 | -2.2 | nt
CC1CCc2nc(N)c(C#N)c(-c3cccnc3)c2C1 (configuration not stated) | 5.5 | -13.0 | nt | -7.6 | -0.4 | 25.7* | 4.7
COC(=O)c1ccccc1NC(=O)COC(=O)CO/N=C(\C)c1ccc2c(c1)OCO2 | nt | 11.5 | nt | nt | nt | nt | nt
NC(=O)CC1Nc2cccc3cccc(c23)NC1=O (configuration not stated) | -1.2 | 10.7 | -21.5 | -12.7 | 1.4 | 34.8* | 9.0
CC(C)CN(C(=O)COC(=O)c1cc2ccccc2oc1=O)C1CCS(=O)(=O)C1 (configuration not stated) | 0.0 | 10.9 | -13.1 | -1.3 | -1.5 | 4.4 | nt
COc1ccc(-c2csc(N(Cc3ccco3)C(=O)c3cccs3)n2)cc1 | -0.3 | -10.5 | 3.7 | -7.1 | nt | 39.0* | 16.3*
Cc1cc(OC(=O)c2ccc(S(=O)(=O)N(C)C)cc2)c([N+](=O)[O-])c(=O)[nH]1 | 0.2 | 3.3 | -4.4 | -10.8 | -8.8 | 16.1* | 5.6
COC(=O)c1c(C(=O)OC)c2ccncn2c1Cl | -1.2 | 5.5 | nt | -11.1 | -0.1 | 8.1 | nt
c1ccc(Nc2nc(NCc3ccco3)c3ccccc3n2)cc1 | 0.6 | -9.1 | 13.5 | 1.1 | nt | 22.3* | 27.6*
